Experimental findings from PubChem BioAssay AID720706 (Broad Institute, 2013) are described below.

Out of some 350,000 compounds screened, about 5,500 (1.6%) were called active.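 The calls were made as follows: active = significant combined selectivity score with lowered wild-type GFP, culture density cut under 30%, mutant RFP and density less affected; inactive = any of these conditions unmet.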 The full list was thinned out, with actives kept by preference.

The experiment in a line: GFP drop in mixed WT/humanized-ribosome E. coli culture – GFP/RFP fluorescence, OD600, single point, bacterial rRNA inhibitor project, primary screen (AID 720706). The following applies: E. coli WT GFP vs humanized-ribosome RFP mutants, 24 h; GFP signal change (wild-type ribosome): stronger effect = lower value, DMSO median 0, no signal -100; OD600 change: measured here: OD600 growth, DMSO median 0, no signal -100; RFP signal change: measured here: RFP humanized mutant strains, DMSO median 0, no signal -100, concentration not given here.
For the compound `CN(C)CC(=O)N1[C@H](C#N)[C@H](c2ccccc2-c2cccc(C(=O)N(C)C)c2)[C@@H]1CO`, the GFP signal change (wild-type ribosome) was 3.14% (inactive), the OD600 change came to 9.94% and the RFP signal change was -2.26%.

As for `O=C1/C(=C/c2ccc(F)cc2)SC(=S)N1CCCC(=O)N1CCCCC1CCO` (configuration not stated), the GFP signal change (wild-type ribosome) is -19.1% (inactive), the OD600 change was -28.5% and the RFP signal change was -4.34%.

With `O=C(Nc1nnc(Cc2ccc(Cl)cc2)s1)c1cccnc1`, the GFP signal change (wild-type ribosome) is -2.18% (inactive), the OD600 change was determined as 2.81% and the RFP signal change is -2.51%.

For the compound `CC1(C)CN(CCc2ccccc2)C(=O)[C@H]1CC(=O)Nc1ccc(Br)cc1`, the GFP signal change (wild-type ribosome) was -6.21% (inactive), the OD600 change was 0.615% and the RFP signal change stood at -0.505%.

As to `C[C@@H]1CN([C@H](C)CO)C(=O)c2cccc(NC(=O)Nc3ccc(F)cc3)c2O[C@@H]1CN(C)C(=O)Nc1ccc(C(F)(F)F)cc1`, the GFP signal change (wild-type ribosome) was -3.92% (inactive), the OD600 change was -1.07% and the RFP signal change is -2.09%.

With `O=C(CSc1nnc(-c2ccco2)n1Cc1ccccc1)NC(=O)NCc1ccco1`, the GFP signal change (wild-type ribosome) is -20.4% (active), the OD600 change worked out at -7.72% and the RFP signal change was 1.04%.

On to `CCC(=O)Nc1ccc2c(c1)C(=O)N(C)[C@@H]1CC[C@H](CC(=O)NCCc3ccncc3)O[C@@H]1CO2`, for which the GFP signal change (wild-type ribosome) is 2.16% (inactive), the OD600 change was 15.1% and the RFP signal change is -1.34%.

As to `CCN(CC)C(=O)Oc1ccc(Br)cc1C(=O)Nc1ccc(F)c(Cl)c1`, the GFP signal change (wild-type ribosome) was -28% (active), the OD600 change was -13.7% and the RFP signal change worked out at -1.17%.

Take `COc1ccc(C)cc1N(CC(=O)NC(C)c1ccccc1)S(C)(=O)=O` (configuration not stated): the GFP signal change (wild-type ribosome) was 7.63% (inactive), the OD600 change is 6.56% and the RFP signal change amounted to 4.34%.

With `CC(C)(C)c1ccc(S(=O)(=O)NCC2CCN(C(=O)C(=O)c3cc4ccccc4o3)CC2)cc1`, the GFP signal change (wild-type ribosome) is -0.31% (inactive), the OD600 change was found to be 0.126% and the RFP signal change came out at 0.99%.

Regarding `COc1ccc(C(C)(O)c2nc(-c3ccc(C)c(C)c3)cs2)cc1` (configuration not stated), the GFP signal change (wild-type ribosome) was -26.3% (inactive), the OD600 change was -43.5% and the RFP signal change was 0.438%.

`Cc1ccc(-c2cnc3c(c2)C(=O)N([C@H](C)CO)C[C@H](C)[C@@H](CN(C)S(C)(=O)=O)O3)cc1`: the GFP signal change (wild-type ribosome) was 2.09% (inactive), the OD600 change was 1.04% and the RFP signal change turned out to be 1.43%.

Take `COc1ccc(CCNC(=O)CN(c2ccccc2)S(C)(=O)=O)cc1`: the GFP signal change (wild-type ribosome) was 4.81% (inactive), the OD600 change was 11.8% and the RFP signal change worked out at 2.52%.

In the case of `COc1ccccc1-c1cnc2c(c1)C(=O)N([C@@H](C)CO)C[C@H](C)[C@@H](CN(C)C(C)=O)O2`, the GFP signal change (wild-type ribosome) is 3.59% (inactive), the OD600 change is 4.33% and the RFP signal change is -1.79%.

On to `CNC[C@H]1OCCCC[C@@H](C)Oc2ccc(NS(=O)(=O)c3ccc(F)cc3)cc2C(=O)N([C@H](C)CO)C[C@H]1C`, for which the GFP signal change (wild-type ribosome) was 2.84% (inactive), the OD600 change is 7.37% and the RFP signal change was found to be -0.102%.

As to `COCC#Cc1ccc([C@@H]2[C@@H](CO)N3CCCCN(C(=O)COC)C[C@@H]23)cc1`, the GFP signal change (wild-type ribosome) was 4.36% (inactive), the OD600 change is 1.27% and the RFP signal change was determined as -1.64%.

On to `CN(O)C(=S)c1ccccc1`, for which the GFP signal change (wild-type ribosome) is -58% (inactive), the OD600 change is -75.2% and the RFP signal change amounted to -15%.

With `COc1cccc(NC(=O)CN(C)C(=O)c2cc(C3CC3)nn2-c2ccccc2)c1`, the GFP signal change (wild-type ribosome) is -29.5% (inactive), the OD600 change came to -27.8% and the RFP signal change stood at -7.04%.

In the case of `Cc1ccc(-n2c(SCC(=O)Nc3ncc(Cl)cc3Cl)nc3ccccc32)cc1`, the GFP signal change (wild-type ribosome) is -23.3% (inactive), the OD600 change is -16.7% and the RFP signal change came to 11.6%.

For the compound `C[C@@H]1CCCCO[C@H](CN(C)Cc2ccc(C(=O)Nc3ccccc3N)cc2)[C@H](C)CN([C@H](C)CO)C(=O)c2cc(N(C)C)ccc2O1`, the GFP signal change (wild-type ribosome) is 4.58% (inactive), the OD600 change was 1.72% and the RFP signal change was 2.24%.

Turning to `O=C(c1ccc(N2CCOCC2)c([N+](=O)[O-])c1)N1CCN(c2ccccc2F)CC1`, the GFP signal change (wild-type ribosome) was -19.6% (inactive), the OD600 change stood at -35.6% and the RFP signal change was -4.01%.

Consider `O=C(C[C@@H]1CC[C@H]2[C@@H](COC[C@@H](O)CN2C(=O)c2ccc3c(c2)OCO3)O1)NC1Cc2ccccc2C1`, for which the GFP signal change (wild-type ribosome) is 1.47% (inactive), the OD600 change is -6.88% and the RFP signal change is -0.618%.

As for `C[C@H](CO)N1C[C@H](C)[C@H](CN(C)CC2CC2)OCCCC[C@H](C)Oc2ccc(NS(=O)(=O)c3cccs3)cc2C1=O`, the GFP signal change (wild-type ribosome) was -0.767% (inactive), the OD600 change stood at -2.73% and the RFP signal change is -0.839%.

Regarding `COc1ccc(S(=O)(=O)N[C@H]2CC[C@H](CCn3cc(C(C)C)nn3)O[C@@H]2CO)cc1`, the GFP signal change (wild-type ribosome) was 3.72% (inactive), the OD600 change is 10.4% and the RFP signal change was 1.37%.

In the case of `CN(CC(=O)NCc1cccnc1)S(=O)(=O)c1cc(Cl)ccc1Cl`, the GFP signal change (wild-type ribosome) was 5.23% (inactive), the OD600 change was determined as -2.3% and the RFP signal change was -0.601%.

On to `Cc1ccc(-c2c[n+](CC(=O)Nc3ccccc3)c3n2CCC3)cc1`, for which the GFP signal change (wild-type ribosome) is -22.1% (active), the OD600 change is -5.22% and the RFP signal change is 8.16%.

On to `COC(=O)c1cc2c(N)c(C(=O)c3ccc(Cl)cc3)sc2nc1C(OC)OC`, for which the GFP signal change (wild-type ribosome) is 19.9% (inactive), the OD600 change was 8.88% and the RFP signal change amounted to 2.24%.

For `CSc1ccc(CN(C)CC(=O)NCc2ccc(F)cc2)cc1`, the GFP signal change (wild-type ribosome) was -30.9% (active), the OD600 change was determined as -24.5% and the RFP signal change is -8.04%.

As for `Cc1noc(C)c1S(=O)(=O)Nc1ccc2c(c1)C(=O)N([C@@H](C)CO)C[C@@H](C)[C@@H](CN(C)C)O2`, the GFP signal change (wild-type ribosome) was 5.72% (inactive), the OD600 change is -2.97% and the RFP signal change amounted to -0.906%.
